Test results: PubChem BioAssay (EPA / NIEHS)
Inconclusive results are not listed. Some structures have more than one record in an assay (separate samples or runs), and their calls can disagree. Calls of active or inactive are those of the source. The calls were made as follows, unless noted: active = hit-call score of the fitted dose curve at least 0.9, where 1 is the maximum; inactive = score below 0.9.

Assays:
[1] = molecular target: Transcription factor E2F1 (Homo sapiens) (UniProt Q01094); experiment: ATG_E2F_CIS: Attagene CIS-FACTORIAL HepG2 Assay for human E2F Transcription Factor 1 (AID 2282935); details: HepG2 Attagene cis-reporter, E2F reporter RNA transcripts; actives raise or lower the signal
Sequence of Transcription factor E2F1 (Homo sapiens) (Q01094 whole entry, looked up): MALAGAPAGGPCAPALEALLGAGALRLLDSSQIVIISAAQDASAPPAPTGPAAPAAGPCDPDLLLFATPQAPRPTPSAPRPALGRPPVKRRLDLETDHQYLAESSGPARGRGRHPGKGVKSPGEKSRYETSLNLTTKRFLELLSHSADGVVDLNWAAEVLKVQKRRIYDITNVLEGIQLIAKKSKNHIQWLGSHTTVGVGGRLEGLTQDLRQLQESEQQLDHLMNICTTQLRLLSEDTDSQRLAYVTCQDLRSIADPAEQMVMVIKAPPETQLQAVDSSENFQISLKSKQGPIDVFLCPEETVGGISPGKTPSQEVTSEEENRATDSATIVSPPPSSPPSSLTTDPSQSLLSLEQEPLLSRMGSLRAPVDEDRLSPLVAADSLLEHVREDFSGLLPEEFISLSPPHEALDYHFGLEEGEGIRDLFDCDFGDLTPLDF
Method in brief: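 Endogenous E2F1 activity read through cis-promoter reporter units transfected into HepG2. After 24 h compound treatment, reporter mRNA measured by RT-PCR, HpaI digestion and capillary electrophoresis. Bidirectional fit versus DMSO.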

[2] = ATG_M_61_CIS: Attagene CIS-FACTORIAL HepG2 Assay for M61 Transcription Factor (Internal Marker) (AID 2282937); details: HepG2 Attagene CIS-FACTORIAL M61 internal marker reporter; actives raise or lower the signal
Method in brief: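 Transfect HepG2 with MRTUs; dose 24 h; isolate RNA; reverse-transcribe with DNase I treatment; PCR-amplify, FAM-label and cut with HpaI for 2 h at 37 C; resolve by CE. Bidirectional fitting against DMSO.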

[3] = ATG_GRE_CIS: Attagene CIS-FACTORIAL HepG2 Assay for human Glucocorticoid Response Elements (GRE) (AID 2282947); details: HepG2 GRE cis-reporter, Attagene multiplex mRNA; actives raise or lower the signal
Method in brief: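 Transiently transfected HepG2 cells carrying GRE cis-reporter units (endogenous TF activity) dosed 24 h; reporter mRNA quantified by RT-PCR, 6-FAM labelling, HpaI digestion and capillary electrophoresis. Bidirectional fit versus DMSO baseline.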

[4] = ATG_ISRE_CIS: Attagene CIS-FACTORIAL HepG2 Assay for human Interferon Regulatory Factor 1 (IRF1) binding to an Interferon-Stimulated Response Element (ISRE) (AID 2282948); details: HepG2 ISRE cis-reporter (Attagene), mRNA transcription readout; actives raise or lower the signal
Method in brief: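 Quantitation relies on labelled RT-PCR fragments separated by capillary electrophoresis. Human HepG2 cells bearing cis-promoter reporter constructs were treated 24 h; DMSO served as baseline for bidirectional fitting.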

[5] = molecular target: Hepatocyte nuclear factor 6 (Homo sapiens) (UniProt Q9UBC0); experiment: ATG_HNF6_CIS: Attagene CIS-FACTORIAL HepG2 Assay for human Hepatocyte Nuclear Factor 6 (HNF6) (AID 2282952); details: HepG2 Attagene cis-factorial HNF6 reporter transcription; actives raise or lower the signal
Sequence of Hepatocyte nuclear factor 6 (Homo sapiens) (Q9UBC0 whole entry, looked up): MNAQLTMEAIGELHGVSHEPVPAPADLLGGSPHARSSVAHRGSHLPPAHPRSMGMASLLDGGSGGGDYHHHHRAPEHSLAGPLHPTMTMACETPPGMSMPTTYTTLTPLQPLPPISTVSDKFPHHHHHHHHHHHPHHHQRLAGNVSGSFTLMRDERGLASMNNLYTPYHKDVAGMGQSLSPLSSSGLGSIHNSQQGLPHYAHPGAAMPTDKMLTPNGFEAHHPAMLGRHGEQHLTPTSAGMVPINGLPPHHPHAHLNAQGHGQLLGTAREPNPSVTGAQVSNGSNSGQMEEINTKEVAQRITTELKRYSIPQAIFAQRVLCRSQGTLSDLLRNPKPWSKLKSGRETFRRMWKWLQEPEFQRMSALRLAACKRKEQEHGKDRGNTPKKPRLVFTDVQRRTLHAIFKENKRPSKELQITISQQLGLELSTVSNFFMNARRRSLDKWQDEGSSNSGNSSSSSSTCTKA
Method in brief: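 Cells are HepG2 carrying transiently transfected cis-promoter reporter units. Treatment lasts 24 h, after which reporter transcripts are reverse-transcribed, amplified, FAM-labelled and sized by capillary electrophoresis. DMSO serves as baseline.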

[6] = ATG_MRE_CIS: Attagene CIS-FACTORIAL HepG2 Assay for human Metal Responsive Element (MRE) (AID 2282954); details: HepG2 MRE cis-reporter transcription, Attagene multiplex; actives raise or lower the signal
Method in brief: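 HepG2 cells transiently transfected with cis-element-driven reporter units; mRNA measured 24 h after dosing. Reporter transcripts quantified by RT-PCR, FAM labelling, HpaI digestion and capillary electrophoresis; bidirectional fit versus DMSO.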

[7] = ATG_TCF_b_cat_CIS: Attagene CIS-FACTORIAL HepG2 Assay for human T-Cell-Factor with beta-catenin (TCF/b-cat) (AID 2282965); details: HepG2 TCF/beta-catenin cis-reporter transcription, actives raise or lower the signal
Method in brief: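 Cells of the HepG2 line carry transiently transfected reporter units whose promoters respond to endogenous factors. Twenty-four hours post-dosing, reporter mRNA induction is measured by fluorescent RT-PCR and capillary electrophoresis, with DMSO as baseline.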

[8] = ATG_M_06_TRANS: Attagene TRANS-FACTORIAL HepG2 Assay for M06 Transcription Factor (Internal Marker) (AID 2282983; active = hit-call score of the fitted dose curve at least 0.9, where 1 is the maximum;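 also: reporter transcript level by RT-PCR then capillary electrophoresis fluorescence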); details: HepG2 Attagene TRANS M06 internal marker reporter
Method in brief: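 Internal-marker background readout from a multiplexed TRANS reporter system in HepG2; 24 h dosing; mRNA induction quantified by RT-PCR plus capillary electrophoresis fluorescence; DMSO as negative control and baseline.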

[9] = molecular target: Nuclear receptor subfamily 4 group A member 2 (Homo sapiens) (UniProt P43354); experiment: ATG_NURR1_TRANS: Attagene TRANS-FACTORIAL HepG2 Assay for human Nuclear Receptor Related Protein 1 (NURR1) (AID 2282985; active = hit-call score of the fitted dose curve at least 0.9, where 1 is the maximum); details: HepG2 Attagene TRANS reporter, mRNA readout
Sequence of Nuclear receptor subfamily 4 group A member 2 (Homo sapiens) (P43354 whole entry, looked up, the tested form may be a part): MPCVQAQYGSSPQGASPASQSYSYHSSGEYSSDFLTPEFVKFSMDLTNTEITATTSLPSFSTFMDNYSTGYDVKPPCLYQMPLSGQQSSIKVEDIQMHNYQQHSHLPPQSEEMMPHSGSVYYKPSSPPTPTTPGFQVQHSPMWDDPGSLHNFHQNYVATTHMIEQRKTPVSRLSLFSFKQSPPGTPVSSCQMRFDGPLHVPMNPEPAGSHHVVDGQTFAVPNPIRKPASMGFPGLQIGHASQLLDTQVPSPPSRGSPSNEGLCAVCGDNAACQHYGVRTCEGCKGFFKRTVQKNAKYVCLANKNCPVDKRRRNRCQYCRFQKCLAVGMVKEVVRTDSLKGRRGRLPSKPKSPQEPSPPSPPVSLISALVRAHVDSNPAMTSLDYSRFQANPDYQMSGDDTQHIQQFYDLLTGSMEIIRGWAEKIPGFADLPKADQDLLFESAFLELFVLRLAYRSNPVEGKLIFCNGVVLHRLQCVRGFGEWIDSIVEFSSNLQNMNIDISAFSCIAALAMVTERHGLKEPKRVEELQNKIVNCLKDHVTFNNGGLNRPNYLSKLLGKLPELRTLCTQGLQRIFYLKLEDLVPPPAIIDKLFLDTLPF
Method in brief: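 HepG2 cells transiently transfected with NURR1-Gal4 chimera and GAL4-UAS reporter units; after 24 hr compound exposure, reporter mRNA quantified by RT-PCR and capillary electrophoresis; gain of signal fitted against DMSO.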

[10] = molecular target: Transcriptional activator Myb (Homo sapiens) (UniProt P10242); experiment: ATG_Myb_CIS: Attagene CIS-FACTORIAL HepG2 Assay for human Myeloblastosis (Myb) Proto-Oncogene Transcription Factor (AID 2282986); details: HepG2 Attagene CIS-FACTORIAL Myb reporter transcription; actives raise or lower the signal
Sequence of Transcriptional activator Myb (Homo sapiens) (P10242 whole entry, looked up): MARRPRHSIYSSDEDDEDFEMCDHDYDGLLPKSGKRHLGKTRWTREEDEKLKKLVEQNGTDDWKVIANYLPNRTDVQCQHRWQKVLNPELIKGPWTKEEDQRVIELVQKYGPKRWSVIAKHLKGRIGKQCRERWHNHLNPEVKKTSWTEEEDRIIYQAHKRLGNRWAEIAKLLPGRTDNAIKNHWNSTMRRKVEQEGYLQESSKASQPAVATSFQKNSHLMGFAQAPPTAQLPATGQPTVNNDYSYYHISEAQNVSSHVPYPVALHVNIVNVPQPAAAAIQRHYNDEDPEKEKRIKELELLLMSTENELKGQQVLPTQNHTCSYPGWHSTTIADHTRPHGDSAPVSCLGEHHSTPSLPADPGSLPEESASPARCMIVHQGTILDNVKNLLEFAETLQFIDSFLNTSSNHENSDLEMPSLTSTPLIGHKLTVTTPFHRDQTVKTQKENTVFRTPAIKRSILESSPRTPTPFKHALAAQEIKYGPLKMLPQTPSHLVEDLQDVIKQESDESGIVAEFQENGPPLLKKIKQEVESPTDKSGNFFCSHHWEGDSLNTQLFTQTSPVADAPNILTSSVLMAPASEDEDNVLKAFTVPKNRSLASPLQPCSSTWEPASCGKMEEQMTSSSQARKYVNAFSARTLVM
Method in brief: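 After 24 h of compound dosing, total RNA from transfected HepG2 cells is reverse-transcribed and the reporter sequences amplified, labeled and separated by capillary electrophoresis. Values come from bidirectional fitting against DMSO.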

[11] = molecular target: Nuclear respiratory factor 1 (Homo sapiens) (UniProt Q16656); experiment: ATG_NRF1_CIS: Attagene CIS-FACTORIAL HepG2 Assay for human Nuclear Respiratory Factor 1 (NRF1) Orphan Gene (AID 2282987); details: HepG2 NRF1 cis-element reporter, Attagene multiplex; actives raise or lower the signal
Sequence of Nuclear respiratory factor 1 (Homo sapiens) (Q16656 whole entry, looked up): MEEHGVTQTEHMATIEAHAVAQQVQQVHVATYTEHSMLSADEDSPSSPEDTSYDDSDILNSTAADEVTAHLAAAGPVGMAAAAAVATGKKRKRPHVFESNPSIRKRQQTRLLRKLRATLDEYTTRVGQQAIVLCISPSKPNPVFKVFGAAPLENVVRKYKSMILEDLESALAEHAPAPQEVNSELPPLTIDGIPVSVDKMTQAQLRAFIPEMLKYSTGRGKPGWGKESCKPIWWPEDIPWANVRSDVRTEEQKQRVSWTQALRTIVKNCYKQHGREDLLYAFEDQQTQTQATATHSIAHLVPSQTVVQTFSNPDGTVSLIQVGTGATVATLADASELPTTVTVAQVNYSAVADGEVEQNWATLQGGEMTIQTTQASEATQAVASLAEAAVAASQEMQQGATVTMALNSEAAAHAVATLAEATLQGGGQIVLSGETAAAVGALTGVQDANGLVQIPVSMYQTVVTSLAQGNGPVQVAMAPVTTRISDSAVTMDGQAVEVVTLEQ
Method in brief: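 Measured: fluorescent reporter-specific RT-PCR products from transfected HepG2 cells, separated by capillary electrophoresis. Exposure lasted 24 h. Analysis used bidirectional curve fitting with DMSO as negative control.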

[12] = molecular target: Retinoic acid receptor RXR-alpha (Homo sapiens) (UniProt P19793); experiment: ATG_RXRa_TRANS: Attagene TRANS-FACTORIAL HepG2 Assay for human Retinoid X Receptor alpha (RXRa) (AID 2283012; active = hit-call score of the fitted dose curve at least 0.9, where 1 is the maximum)
Sequence of Retinoic acid receptor RXR-alpha (Homo sapiens) (P19793 whole entry, looked up, the tested form may be a part): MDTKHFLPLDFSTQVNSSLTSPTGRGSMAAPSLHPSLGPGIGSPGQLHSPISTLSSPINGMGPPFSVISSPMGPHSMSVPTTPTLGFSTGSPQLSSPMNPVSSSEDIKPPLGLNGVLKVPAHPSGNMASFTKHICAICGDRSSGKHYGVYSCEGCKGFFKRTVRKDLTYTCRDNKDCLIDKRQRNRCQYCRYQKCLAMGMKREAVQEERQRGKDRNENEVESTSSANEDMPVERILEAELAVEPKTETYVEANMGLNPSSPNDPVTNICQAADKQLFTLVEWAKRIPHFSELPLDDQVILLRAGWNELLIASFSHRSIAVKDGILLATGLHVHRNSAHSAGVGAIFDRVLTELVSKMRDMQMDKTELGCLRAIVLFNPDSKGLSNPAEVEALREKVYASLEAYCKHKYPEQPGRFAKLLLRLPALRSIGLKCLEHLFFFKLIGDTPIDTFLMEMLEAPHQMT
Method in brief: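 HepG2 cells transiently transfected with GAL4-UAS reporter units and chimeric RXRa-Gal4 protein, treated 24 h. Reporter mRNA measured by RT-PCR, fluorescent labelling, HpaI digestion and capillary electrophoresis. Induction fitted against DMSO.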

[13] = molecular target: Hypoxia-inducible factor 1-alpha (Homo sapiens) (UniProt Q16665); experiment: ATG_HIF1a_CIS: Attagene CIS-FACTORIAL HepG2 Assay for human Hypoxia Inducible Factor 1 (HIF1A) (AID 2282951); details: HepG2 Attagene cis-factorial HIF1a reporter transcription; actives raise or lower the signal
Sequence of Hypoxia-inducible factor 1-alpha (Homo sapiens) (Q16665 whole entry, looked up): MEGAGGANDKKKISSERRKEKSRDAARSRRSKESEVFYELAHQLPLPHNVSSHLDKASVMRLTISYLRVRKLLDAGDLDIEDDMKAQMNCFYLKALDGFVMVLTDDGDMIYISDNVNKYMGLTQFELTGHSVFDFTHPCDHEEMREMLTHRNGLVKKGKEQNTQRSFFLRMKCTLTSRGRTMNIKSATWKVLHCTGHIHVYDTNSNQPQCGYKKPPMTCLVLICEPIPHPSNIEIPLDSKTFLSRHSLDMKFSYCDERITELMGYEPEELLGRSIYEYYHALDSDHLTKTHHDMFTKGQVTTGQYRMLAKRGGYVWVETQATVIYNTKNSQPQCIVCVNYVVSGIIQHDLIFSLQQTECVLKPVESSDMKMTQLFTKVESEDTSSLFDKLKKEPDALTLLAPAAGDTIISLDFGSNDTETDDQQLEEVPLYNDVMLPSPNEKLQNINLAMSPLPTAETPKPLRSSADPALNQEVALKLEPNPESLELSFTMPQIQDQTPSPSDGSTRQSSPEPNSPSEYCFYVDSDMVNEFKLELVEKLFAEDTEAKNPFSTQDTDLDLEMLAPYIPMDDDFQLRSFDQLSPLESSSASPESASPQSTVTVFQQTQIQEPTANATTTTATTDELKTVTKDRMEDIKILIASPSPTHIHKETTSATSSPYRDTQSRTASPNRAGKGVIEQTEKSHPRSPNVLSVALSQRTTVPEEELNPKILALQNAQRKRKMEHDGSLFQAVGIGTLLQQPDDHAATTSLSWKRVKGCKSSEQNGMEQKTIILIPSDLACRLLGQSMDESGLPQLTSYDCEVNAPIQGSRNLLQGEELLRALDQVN
Method in brief: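 After 24 h chemical exposure of reporter-transfected HepG2 cells, reporter cDNA was PCR-amplified, labelled by 6-FAM primer extension (2 min 95 C, 20 s 68 C, 10 min 72 C), HpaI-cut (2 h, 37 C) and analysed by CE.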

[14] = ATG_PBREM_CIS: Attagene CIS-FACTORIAL HepG2 Assay for human Phenobarbital-responsive Enhancer Module (PBREM) (AID 2282955); details: HepG2 PBREM cis-reporter, Attagene multiplexed transcription; actives raise or lower the signal
Method in brief: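 Measures endogenous factor action on a phenobarbital-responsive enhancer module. HepG2 transiently carrying cis reporters, 24 h treatment, mRNA read-out by RT-PCR plus capillary electrophoresis.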

[15] = ATG_PPRE_CIS: Attagene CIS-FACTORIAL HepG2 Assay for human Peroxisome Proliferator-activated Response Element (PPRE) (AID 2282958); details: HepG2 PPRE cis-element reporter, Attagene transcription factor profiling; actives raise or lower the signal
Method in brief: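 PPRE activity in HepG2: transient cis-reporter transfection, 24 h compound incubation, reporter mRNA by RT-PCR and CE fluorescence; gain/loss fitted against DMSO.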

[16] = molecular target: Cellular tumor antigen p53 (Homo sapiens) (UniProt P04637); experiment: TOX21_p53_BLA_p2_ratio: Tox21 HCT-116 p53 Agonism Beta-lactamase Assay, Ratio, Phase 2 (AID 2283592; active = hit-call score of the fitted dose curve at least 0.9, where 1 is the maximum)
Sequence of Cellular tumor antigen p53 (Homo sapiens) (P04637 whole entry, looked up): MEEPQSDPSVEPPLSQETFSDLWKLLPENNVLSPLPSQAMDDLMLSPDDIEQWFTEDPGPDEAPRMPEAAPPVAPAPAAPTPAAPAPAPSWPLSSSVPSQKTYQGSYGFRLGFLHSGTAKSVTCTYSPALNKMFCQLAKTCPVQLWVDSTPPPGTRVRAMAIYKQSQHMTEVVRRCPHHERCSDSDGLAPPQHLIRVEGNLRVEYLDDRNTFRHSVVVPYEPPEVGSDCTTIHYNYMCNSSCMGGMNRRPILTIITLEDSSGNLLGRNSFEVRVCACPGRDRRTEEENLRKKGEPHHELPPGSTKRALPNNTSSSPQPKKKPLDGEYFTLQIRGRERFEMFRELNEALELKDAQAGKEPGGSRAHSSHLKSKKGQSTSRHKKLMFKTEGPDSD
Method in brief: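 Human colon HCT116 cells with an inducible p53 beta-lactamase reporter are exposed to test chemicals for 16 h at 37C. Reporter induction is read as the 460/530 nm emission ratio after CCF4-AM loading, normalized to DMSO.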

[17] = molecular target: Cellular tumor antigen p53 (Homo sapiens) (UniProt P04637); experiment: TOX21_p53_BLA_p3_ratio: Tox21 HCT-116 p53 Agonism Beta-lactamase Assay, Ratio, Phase 3 (AID 2283596; active = hit-call score of the fitted dose curve at least 0.9, where 1 is the maximum)
Method in brief: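 HCT116 p53-bla cells (4000/well) given compound in DMSO (217-fold dilution) after 5 h, incubated 16 h at 37C. CCF4-AM substrate 2 h at room temperature; 460/530 nm emission ratio, gain fitted against DMSO.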

[18] = molecular target: Cellular tumor antigen p53 (Homo sapiens) (UniProt P04637); experiment: TOX21_p53_BLA_p5_ratio: Tox21 HCT-116 p53 Agonism Beta-lactamase Assay, Ratio, Phase 5 (AID 2283599; active = hit-call score of the fitted dose curve at least 0.9, where 1 is the maximum)
Method in brief: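 HCT-116 p53-bla cells (4000/well) plated 5 h, dosed with compound (217-fold DMSO dilution) for 16 h at 37 C; CCF4-AM substrate 2 h at room temperature. Activity is the 460/530 nm emission ratio (405 nm excitation), fitted in gain-of-signal direction versus DMSO.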

[19] = molecular target: Cellular tumor antigen p53 (Homo sapiens) (UniProt P04637); experiment: TOX21_p53_BLA_p4_ratio: Tox21 HCT-116 p53 Agonism Beta-lactamase Assay, Ratio, Phase 4 (AID 2283601; active = hit-call score of the fitted dose curve at least 0.9, where 1 is the maximum)
Method in brief: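 HCT-116 p53 beta-lactamase reporter cells (4000/well) preincubated 5 h, then compound (217-fold dilution of DMSO stock) for 16 h at 37C. CCF4-AM substrate added 2 h at room temperature; 460/530 nm emission ratio fitted upward versus DMSO.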

[20] = molecular target: Heat shock factor protein 1 (Homo sapiens) (UniProt Q00613); experiment: ATG_HSE_CIS: Attagene CIS-FACTORIAL HepG2 Assay for human Heat Shock Transcription Factor 1 (HSE) (AID 2282953); details: HepG2 HSE cis-reporter, Attagene RNA transcription; actives raise or lower the signal
Sequence of Heat shock factor protein 1 (Homo sapiens) (Q00613 whole entry, looked up): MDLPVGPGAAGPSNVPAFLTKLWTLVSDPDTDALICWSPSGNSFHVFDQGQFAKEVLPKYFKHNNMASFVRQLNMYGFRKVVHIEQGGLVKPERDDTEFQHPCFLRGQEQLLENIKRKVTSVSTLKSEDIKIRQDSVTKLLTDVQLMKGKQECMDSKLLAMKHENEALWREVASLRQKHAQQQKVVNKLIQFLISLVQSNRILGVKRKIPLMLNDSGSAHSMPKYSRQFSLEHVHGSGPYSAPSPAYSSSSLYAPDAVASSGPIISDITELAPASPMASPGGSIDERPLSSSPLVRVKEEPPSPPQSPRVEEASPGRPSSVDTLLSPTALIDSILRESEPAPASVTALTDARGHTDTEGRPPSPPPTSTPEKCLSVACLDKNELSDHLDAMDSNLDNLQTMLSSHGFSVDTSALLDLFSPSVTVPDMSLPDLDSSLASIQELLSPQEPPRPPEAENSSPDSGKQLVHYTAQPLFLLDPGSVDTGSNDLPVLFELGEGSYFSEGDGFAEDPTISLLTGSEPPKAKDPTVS
Method in brief: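 After a 24 h incubation with test chemical, transfected HepG2 cells were harvested for RNA; reporter transcripts were measured by RT-PCR and capillary electrophoresis. Values reflect gain or loss of signal relative to DMSO.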

Measured: AC50

O=[N+]([O-])O.O=[N+]([O-])O.[Cd]
active: [4] 1.03 µM | [6] 0.351 µM | [11] 4.62 µM
inactive: [1] | [2] | [3] | [5] | [7] | [8] | [9] | [10] | [12]

Cc1cc(C)c(C2=C(OC(=O)CC(C)(C)C)C3(CCCC3)OC2=O)c(C)c1
inactive: [1] | [3] | [13] | [5] | [14] | [15] | [7] | [8] | [9] | [10] | [11]

CCOP(=O)(OCC)OCC
not listed: [1] | [5] | [7] | [8] | [9] | [11] | [20]
inactive: all other assays above

CSc1nc(N=[N+]=[N-])nc(NC(C)C)n1
inactive: [2] | [13] | [5] | [20] | [6] | [14] | [15] | [7] | [10] | [18] | [19]

CCCCCCCCCCCCCCCC[N+](C)(C)C
active: [3] 48.5 µM | [6] 25.5 µM | [7] 5.71 µM | [10] 24.5 µM | [11] 26 µM
inactive: [2] | [20] | [14] | [15] | [8] | [9] | [12]

CCCCCc1cc(O)cc(O)c1
active: [15] 19.8 µM | [16] 83.7 µM
inactive: [1] | [2] | [4] | [5] | [20] | [14] | [7] | [8] | [9] | [10] | [16] | [17] | [18] | [19]

C=CC(=O)OCCCCOC(=O)C=C
active: [3] 70.5 µM | [4] 54.1 µM | [6] 64 µM | [16] 49.6 µM
not listed: [1] | [5] | [7] | [13]
inactive: all other assays above

O=C(CCN1CC1)OCC(CO)(COC(=O)CCN1CC1)COC(=O)CCN1CC1
not listed: [1] | [9] | [10] | [15]
inactive: all other assays above

CCC(C)c1cc(C(C)(C)C)cc(-n2nc3ccccc3n2)c1O (stereo not drawn)
inactive: [1] | [2] | [3] | [6] | [15] | [7] | [8] | [9] | [10] | [11]

COC(=O)c1ccccc1S(=O)(=O)NC(=O)Nc1nc(C)cc(C)n1
inactive: [1] | [2] | [3] | [4] | [13] | [5] | [14] | [7] | [8] | [9] | [10]
